High-throughput results as filed in PubChem.
Sampled rows, rich in hits. Any-hit rate of the full collection: about 2.9%.
rCAG RNA binder: r(CAG) repeat RNA binding. TO-PRO-1 dye displacement fluorescence. inhibition, % at 3 µM. 1.3% of 370,000 active;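 active = inhibition above the plate cutoff, the mean of all test compounds on that plate plus 3 SD, cut at about 35% in these data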;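 also: higher means more dye released from RNA so lower well fluorescence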
PAFAH1B2 inh: blocks human PAF acetylhydrolase 1b catalytic subunit 2. P68402. recombinant PAFAH1B2, FP-rhodamine activity probe, fluorescence polarization. inhibition, % at 3.39 µM. 1.2% of 340,000 active. AID 492953;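 active = inhibition above the mean of all tested compounds plus 3 SD, cut at about 24% in these data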
EBNA-1 inhibitor: blocks EBNA-1 binding to DNA | 0.34% of 300,000 active | inhibition, % at 14.8 µM | AID 1950 | EBNA-1 DNA binding, fluorescence polarization; in the data active = inhibition above about 28%
ZTA DNA inh: blocks Epstein-Barr virus ZTA, an EBNA-1 counter-screen. inhibition, % at 11 µM. ZTA-DNA binding, fluorescence polarization. 0.15% of 320,000 active; in the data active = inhibition above about 33%
Target sequence (P03206 whole entry, looked up): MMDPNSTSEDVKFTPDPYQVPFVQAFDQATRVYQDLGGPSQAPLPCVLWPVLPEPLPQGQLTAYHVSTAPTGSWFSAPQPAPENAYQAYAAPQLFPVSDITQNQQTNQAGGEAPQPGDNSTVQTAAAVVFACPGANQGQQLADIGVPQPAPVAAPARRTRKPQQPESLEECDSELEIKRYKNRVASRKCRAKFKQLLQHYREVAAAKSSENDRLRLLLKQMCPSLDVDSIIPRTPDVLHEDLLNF
PAFAH2 inh: PAFAH2 (human) inhibition. Q99487. AID 492956. recombinant PAFAH2, FP-rhodamine activity probe, fluorescence polarization. inhibition, % at 3.39 µM. 0.99% of 340,000 active;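 active = inhibition above the mean over all tested compounds plus 3 SD, cut at about 30% in these data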;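 also: inhibitors block probe labeling of enzyme so polarization drops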
PAFAH1B3 FP inh: inhibitors of human PAFAH1B3. Q15102. recombinant PAFAH1B3, FP-rhodamine probe, fluorescence polarization. inhibition, % at 3.39 µM. 0.28% of 340,000 active;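 active = inhibition above the screen-wide average of all tested compounds plus 3 SD, cut at about 25% in these data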
Target sequence (Q15102 whole entry, looked up): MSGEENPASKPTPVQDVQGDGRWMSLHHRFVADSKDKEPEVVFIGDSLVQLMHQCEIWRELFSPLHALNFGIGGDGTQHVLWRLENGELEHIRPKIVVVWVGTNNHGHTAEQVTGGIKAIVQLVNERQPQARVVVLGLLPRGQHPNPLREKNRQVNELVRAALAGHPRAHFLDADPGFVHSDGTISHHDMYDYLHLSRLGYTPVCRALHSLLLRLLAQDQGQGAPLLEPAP
EBNA-1 inh conf: EBNA-1 (EBV) inhibition, confirmation. shares compounds with EBNA-1 inhibitor. Recombinant EBNA-1 DBD, Cy5-DNA fluorescence polarization. 35% of 830 active. inhibition, % at 14.8 µM;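 active = mean inhibition across replicates above a set limit taken from the earlier primary screen, cut at about 28% in these data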
ZTA DNA inh trip: counter-screen for EBNA-1 inhibitors: Epstein-Barr virus ZTA inhibitors, triplicate. shares compounds with EBNA-1 inhibitor. inhibition, % at 11.1 µM. 830 tested, under 10 active. Zta-ZRE DNA binding, Cy5 fluorescence polarization;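 active = mean inhibition over triplicates above a set limit taken from the primary EBNA-1 screen, cut at about 37% in these data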;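 also: purified full length Zta protein with Cy5 labeled ZRE DNA probe; inhibitors lower polarization by freeing the labeled DNA probe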
Numbers stand for hits; - = inactive; . = not tested or not shown.

SMILES	rCAG RNA binder	PAFAH1B2 inh	EBNA-1 inhibitor	ZTA DNA inh	PAFAH2 inh	PAFAH1B3 FP inh	EBNA-1 inh conf	ZTA DNA inh trip
CCCCCCCCN1C(=O)[C@@H](CC(=O)NCCCN2CCCC2=O)C[C@@]2(C(=O)OC)C1=C[C@H](C(C)C)O[C@@H]2C1CC1	-	.	.	.	.	.	.	.
COc1ccc(NC(=O)CCCN2C(=O)/C(=C\c3ccco3)SC2=S)cc1	-	-	-	-	-	-	.	.
Cc1cccc(NC(=O)COC(=O)c2ccc3c(=O)n4c(nc3c2)CCC4)c1	-	-	-	-	-	-	.	.
CC(=O)Nc1ccc(S(=O)(=O)Nc2ccc(S(=O)(=O)Nc3ncccn3)cc2)cc1	-	-	82.4	-	-	-	-	-
CC(C)NC(=O)C1CC(=O)N(c2ccc(F)c(Cl)c2)C1 (stereo unspecified)	-	-	31.8	-	-	-	-	-
CCOC(=O)c1c(C)[nH]c(C(=O)COC(=O)CCS(=O)(=O)c2ccc(C)cc2)c1C	-	-	39	-	-	-	29	-
COc1ccc(OC)c(NC(=O)c2cc3n(n2)C(C(F)(F)F)CC(c2ccc4c(c2)OCO4)N3)c1 (stereo unspecified)	-	-	-	-	-	-	.	.
O=C(Nc1c(-c2ccc(F)cc2)nc2ncccn12)c1ccccc1	-	.	.	.	.	.	.	.
COc1cc(CC(=O)Nc2ccc(Cl)c(C(F)(F)F)c2)cc(OC)c1OC	-	-	-	-	-	-	.	.
COc1cccc(C2C(C(=O)OC(C)C)=C(C)N=c3s/c(=C\c4ccc(C(=O)O)cc4)c(=O)n32)c1 (stereo unspecified)	-	-	-	-	-	-	.	.
O=S1(=O)N=C(N(CCO)/N=C/c2ccc(Br)cc2)c2ccccc21	-	-	32	-	-	-	-	-
Cc1cc(NS(=O)(=O)c2ccc(NC(=O)Cc3cccs3)cc2)no1	.	-	-	-	-	-	.	.
CCOC(=O)N(C)[C@H]1C[C@H]2c3[nH]c4cccc(-c5cccc(F)c5)c4c3CCN2C(=O)[C@H]1[C@H](C)O	-	.	.	.	.	.	.	.
CN(C)c1ccc(NC(=O)CCn2c(=S)oc3ccccc32)cc1	-	-	-	-	-	-	.	.
COC(=O)CN1CCN(C(=O)c2csc(N3CCOCC3)n2)CC1	-	.	.	.	.	.	.	.
Cc1ccccc1CNC(=O)C1CCN(c2nnc(N3CCCC3=O)s2)CC1	-	-	96	-	-	-	-	-
NC(=O)c1c(-c2ccc(Cl)cc2Cl)csc1NC(=O)Cc1ccccc1	-	-	29	-	-	-	-	-
C=CCN1[C@@H](C)COc2cccc(F)c2S1(=O)=O	-	.	.	.	.	.	.	.
CSCCC(c1nc2ccccc2[nH]1)n1c(=O)c(-c2ccco2)nc2ccccc21 (stereo unspecified)	-	.	.	.	.	.	.	.
Cc1ccc(C(=O)NC(=S)Nc2ccc3[nH]c(=O)[nH]c3c2)cc1	-	-	43.5	-	-	-	33.9	-
c1cc2ccc3ccc(-n4cnnn4)c4ccc(c1)c2c34	-	-	34.4	-	-	-	35.5	-
Cc1ccc(S(=O)(=O)N2C(c3ccccc3)CC(=O)C3CN(S(=O)(=O)c4ccc(Cl)cc4)C(c4ccccc4)CC32)cc1 (stereo unspecified)	-	.	.	.	.	.	.	.
COc1ccc(N2CCN(S(=O)(=O)c3ccc(C(=O)NCc4ccco4)cc3)CC2)cc1	-	-	38	-	-	-	-	-
COc1cccc(CNC(=O)c2cc3oc4ccccc4c3n2C)c1OC	-	-	31.6	-	-	-	-	-
Cc1ccc(-c2nn(-c3ccccc3)cc2/C=C/C(=O)O)o1	-	-	-	-	-	-	.	.
SMILES	rCAG RNA binder	PAFAH1B2 inh	EBNA-1 inhibitor	ZTA DNA inh	PAFAH2 inh	PAFAH1B3 FP inh	EBNA-1 inh conf	ZTA DNA inh trip
O=C(c1cccc(F)c1)N(Cc1ccccn1)CC1CCCO1 (stereo unspecified)	-	.	.	.	.	.	.	.
N#C[C@H](N)[C@H]1O[C@@H](n2ccc(=O)[nH]c2=O)[C@H](O)[C@@H]1O	-	.	.	.	.	.	.	.
O=S(=O)(Nc1cc(Sc2cccc3cccnc23)c(O)c2ccccc12)c1ccc(F)cc1	-	.	32.7	-	.	.	-	-
COC(=O)/C=C1/SC(=Nc2ccc(Cl)c(Cl)c2)NC1=O	-	.	41	-	.	.	-	-
COc1ccc(Cn2ccc3ccc(-c4ccc5ccn(C(=O)c6ccc(C)cc6)c5c4)cc32)cc1	-	.	.	.	.	.	.	.
COc1ccc(S(=O)(=O)N2CCOCC2)cc1NC(=O)c1ccccc1-c1ccc(C(F)(F)F)cc1	-	-	32	-	-	-	37	-
Cc1ccc2c(c1)nnn2C1CCN(S(=O)(=O)c2ccc(C(=O)NC3CCCC3)cc2)CC1	-	-	35	-	-	-	36	-
COc1ccc(/C=C/C(=O)c2c(C)nc3ccccn23)cc1	-	-	69.5	-	-	-	40.0	-
O=C(COc1ccc(Cl)cc1)NCc1ccccc1	-	-	-	-	-	-	.	.
CCCc1cc2c(cc1NC(=O)c1ccc(Br)cc1)OCO2	-	-	33.4	-	-	-	-	-
O=C(CCn1cnc2ccccc2c1=O)Nc1nc(-c2ccc(Br)cc2)cs1	-	-	32.3	-	-	-	44.4	-
CC1CCN(S(=O)(=O)c2ccc(NC(=O)Cn3nnc(-c4ccccc4)n3)cc2)CC1	-	-	30.1	-	-	-	-	-
COc1cccc(OC)c1C(=O)Nc1nc2cc3c(cc2s1)OCO3	-	-	33	-	-	-	60	-
CC(=O)Nc1ccc(NC(=O)c2cc(=O)c3cc(C)c(C)cc3o2)cc1	-	-	73	-	-	-	35	-
O=[N+]([O-])c1ccccc1NCCNc1ncc(C(F)(F)F)cc1Cl	-	-	61.6	-	-	-	53.1	-
COc1ccc(/C=N/Nc2ncccc2[N+](=O)[O-])c(OC)c1	-	-	-	-	-	-	.	.
COC(=O)N[C@H](C(=O)N[C@@H](Cc1ccccc1)[C@@H](O)CN(Cc1ccc(-c2ccccn2)cc1)NC(=O)[C@@H](NC(=O)OC)C(C)(C)C)C(C)(C)C	-	.	.	.	.	.	.	.
CN1CCN(c2nc(-c3ccccn3)nc3ccccc23)CC1	-	-	63	-	-	-	-	-
COc1cccc(-c2cc(=O)c3cc(NC(=O)c4ccc(N(C)C)cc4)ccc3[nH]2)c1	.	.	41.8	-	.	.	-	-
Cc1[nH]c2ccccc2c1/C=C/C(=O)c1ccncc1	-	-	38	-	-	-	-	-
CN(C)c1ccc(C=Nc2ccccc2)cc1	-	-	-	-	-	-	.	.
COc1ccc(CNC(=S)N2CCN(S(=O)(=O)c3cccc(F)c3)CC2)cc1	-	-	40	-	-	-	73	-
CC(C)=CCC/C(C)=C/CNCC(=O)N1c2ccccc2[C@]2(c3ccccc3)C[C@@H]3C(=O)N(C/C=C(\C)CCC=C(C)C)CC(=O)N3[C@H]12	-	.	.	.	.	.	.	.
Cc1ccc(NC(=O)CCn2c(=S)oc3ccccc32)cc1	-	-	42.7	-	-	-	55.0	-
Cc1nc(Nc2cccc(Cl)c2)c2oc3ccccc3c2n1	-	-	28.5	-	-	-	-	-
